Compound activity: PubChem BioAssay, National Center for Advancing Translational Sciences (NCATS)
Sfp PPTase inh: inhibitors of Bacillus subtilis Sfp phosphopantetheinyl transferase; Q9F4F7; Biochemical Sfp PPTase activity, qHTS; Potency, µM, inactives show largest response in the series, negative = inhibition, most hits filed as inhibitors; 310,000 compounds, 3.5% hits;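 also: the enzyme is Sfp with the accession as filed and its product quenches rhodamine fluorescence; potency is read from the fitted curve at half-maximal effect; 0% = enzyme reaction without inhibitor and -100% = no enzyme wells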
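Fluorescence-quenching assay: 15 nM Sfp-PPTase preincubated 15 min at room temperature with compound, then 5 uM rhodamine-CoA and 12.5 uM BHQ-2-labelled YbbR peptide added. Fluorescence (ex 525/em 598 nm) read at start and after 30 min; difference gives rate.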
Tau fluor counter: counter-screen for tau fibril formation inhibitors. tau K18 P301L Alexa594 fluorescence, heparin fibrillization. Potency, µM (series often up to 57.7 µM), without a hit: top-dose activity change, negative = decrease. 280,000 compounds, 0.93% hits. AID 1463; also: potency is read from the fitted curve at half-maximal effect; nearly all actives have a fitted effect of over 55% in size
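Human K18 P301L tau (15 uM unlabeled plus 0.24 uM Alexa 594-labeled, final) in 100 mM sodium acetate pH 7 was mixed with compound and 20 uM heparin and incubated 6 hr at 37 C.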
Tau fibril FP: inhibitors of human tau fibril formation | K18 P301L tau heparin fibrillization, Alexa594 FP, 6 h | 280,000 compounds, 0.39% hits | P10636 | Potency, µM (series often up to 57.7 µM), for inactives: at the top dose activity, negative = inhibition, most hits filed as inhibitors; also: potency is read from the fitted curve at half-maximal effect; nearly all actives have a fitted effect of over 55% in size
Target sequence (P10636 561-689 P618L limits assumed): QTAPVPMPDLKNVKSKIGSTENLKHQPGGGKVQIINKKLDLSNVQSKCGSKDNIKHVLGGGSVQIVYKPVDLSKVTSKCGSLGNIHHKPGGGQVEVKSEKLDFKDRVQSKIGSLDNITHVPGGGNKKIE
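Steps: dispense K18 P301L tau (15 uM plus 0.24 uM Alexa 594 tracer, final) in pH 7 sodium acetate; add compound; add heparin (20 uM final); incubate 6 hr, 37 C; add ThT (30 uM final); after 1 hr ambient, read FP.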
Coupling enz: counter-screen for Giardia aldolase inhibitors: coupling enzyme system; coupling enzyme system counterscreen, AmpLite Red fluorescence; activity change, negative = inhibition, % at 58.2 µM, hits read low; 290,000 compounds, 0.67% hits; AID 2472; in the data active = activity change below about -30%
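Counterscreen of the coupled detection system alone, without aldolase: glyceraldehyde-3-phosphate coupling enzymes plus AmpLite Red readout. Compounds at 57.5 uM final, 10 min RT preincubation, 20 min RT reaction, fluorescence 525/598 nm.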
Tau fibril ThT: tau fibrillization inhibition (ThT binding); P10636; recombinant tau K18 P301L (four-repeat tau fragment), heparin-induced fibrillization, ThT fluorescence; Potency, µM (titrated, usually from 57.4 µM), inactives show at the top dose activity, negative = inhibition, hits mostly inhibitors; 270,000 compounds, 2.1% hits; also: potency is read from the fitted curve at half-maximal effect; nearly all actives have a fitted effect of over 55% in size
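In this qHTS, human K18 P301L tau is incubated with compound and heparin for 6 hr at 37 C, and Thioflavin T fluorescence then reports fibril load.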
G9a block: G9a (human) methyltransferase inhibition; Potency, µM (titrated, usually from 102 µM), for the others: at the highest dose activity, negative = inhibition, most hits filed as inhibitors; 350,000 compounds, 8.8% hits; G9a H3K9 monomethylation, AlphaScreen, 2 h; also: potency is read from the fitted curve at half-maximal effect; nearly all actives have a fitted effect of over 75% in size
Target sequence (Q96KQ7 913-1193 limits assumed): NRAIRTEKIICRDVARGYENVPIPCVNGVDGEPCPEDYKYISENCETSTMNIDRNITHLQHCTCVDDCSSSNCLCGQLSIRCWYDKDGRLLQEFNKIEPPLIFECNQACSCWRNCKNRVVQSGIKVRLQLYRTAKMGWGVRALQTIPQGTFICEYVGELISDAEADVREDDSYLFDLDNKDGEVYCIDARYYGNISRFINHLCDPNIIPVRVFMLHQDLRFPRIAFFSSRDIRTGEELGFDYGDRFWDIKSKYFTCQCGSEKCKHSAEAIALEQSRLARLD
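Readings reflect AlphaScreen signal from monomethyl-H3K9 antibody detection. HMT at 20 nM; substrate b-H3K9 500 nM; cofactor SAM 20 uM; 2 h RT reaction; compounds tested as titrations in qHTS with 15 min preincubation.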
The depositor's hits bear a star; ? = inconclusive; / = not tested or not shown; [ ] = remark or other dose. A selection: hits, their analogues and other compounds. The true share with any hit is near 11%. Unless noted, calls follow the shape of the dose curve; as a rule, active = well fitted curve in the direction sought with a large enough effect; inconclusive = small, poorly fitted or top-dose-only effect, or another doubt; inactive = no such curve, though single readings can be large; an effect the other way counts as inactive or inconclusive. Unless noted, % is scaled to controls: 0 for no effect and ±100 for the full control effect.

SMILES	Sfp PPTase inh	Tau fluor counter	Tau fibril FP	Coupling enz	Tau fibril ThT	G9a block
COC/C=C/C1=CC2=CC(=O)C(C)(OC(=O)c3cnc4ccccc4n3)C(=O)C2=CN1Cc1ccc(OC)cc1 (stereo unspecified)	1%	?	?	-9	13µM*	-37%[59 µM]
COc1ccc(C(=O)CSc2nccn2C)cc1	56µM*	/	/	1	/	50µM*
Cc1cc(/C=C2/NC(=O)NC2=O)c(C)n1-c1ccc(N2CCOCC2)cc1	-1%	-15%	-10%	-2	?	45µM*
O=C(Nc1ccc(F)cc1)c1cccc(N2C(=O)C3C4CCC(C4)C3C2=O)c1 (stereo unspecified)	2%	-1%	-10%	0	4%	3.2µM*
CC(=O)N=c1c(C#N)cc2c(=O)n3ccccc3nc2n1CCCOC(C)C	89µM*	-21%	-2%	-6	-19%	/
Cc1cn2c(=O)cc(COC(=O)c3ccccc3F)nc2s1	/	-3%	-2%	/	-14%	7%[59 µM]
O=c1c(-c2cccs2)nc2cnc(Oc3ccccc3)nc2n1C1CC1	-3%	/	/	-2	/	5%[12.7 µM]
CCN(CC)C(=O)COc1ccc(-c2nnc(Nc3ccc(OC)c(C(=O)NC)c3)c3ccccc23)cc1	-10%	-24%	9%	1	?	-3%[59 µM]
O=C(CCCN1C(=O)/C(=C/c2cccc(Br)c2)SC1=S)NCCCN1CCOCC1	?	/	/	/	/	45µM*
O=C1CC(=O)NC(SCC(=O)Nc2ccccc2[N+](=O)[O-])=N1	?	/	/	4	/	25µM*
Cc1ccccc1-c1nc(CS(=O)(=O)CC(=O)NCCCc2ccccc2)c(C)o1	/	-16%	0%	/	-11%	-24%[59 µM]
COc1ccc2nc(SCC(=O)Nc3nccs3)[nH]c2c1	-1%	-18%	11%	3	?	/
Cc1ccc(S(=O)(=O)c2nc(-c3ccccc3)oc2NCCN2CCOCC2)cc1	-9%	-11%	7%	0	-10%	?
COc1cccc2c1cc1c(=O)n(CC(=O)NCc3ccc(C)o3)nc(C)n12	/	-12%	-8%	/	1%	-3%[59 µM]
C[n+]1ccc(C(=O)Nc2ccccc2Cl)cc1	4%	/	/	-1	/	25µM*
O=C(Nc1cc(Sc2nc3ccccc3s2)cc([N+](=O)[O-])c1)c1cccc(F)c1F	10%	?	-5%	-3	-4%	-8%[59 µM]
O=C(Nc1ccc(Cl)cc1)Nc1ccccc1NS(=O)(=O)c1cccs1	-6%	14µM*[quencher]	?	4	?	1%[59 µM]
O=[N+]([O-])c1cccc(/C=N\N2CCN(c3ccc(Cl)cc3)CC2)c1	8%	-12%	4%	-1	?	?
Cc1cc2nc(N(Cc3cccnc3)C(=O)c3ccc(Cl)s3)sc2cc1C	/	-1%	1%	/	-5%	1%[59 µM]
Cc1ccc(S(=O)(=O)N(C)c2ccc(OCC(=O)N3CCCCC3)cc2)cc1	11%	/	/	/	/	6%
Cc1ccccc1NC(=O)Cc1nc(COC(=O)CNS(=O)(=O)c2cccc(Br)c2)cs1	-6%	/	/	/	/	/
CC(C)CCNC(=O)c1c[nH]c2ccc(S(=O)(=O)Nc3cccc(C(F)(F)F)c3)cc2c1=O	/	?	14µM*	/	6%	0%[59 µM]
O=C(Nc1ccc2c(c1)OCO2)Nc1ccc2c(c1)OCO2	0%	-12%	7%	-4	-17%	3%
COc1ccc2c(c1)O[C@H](c1ccc3c(c1)OCO3)[C@@H](OC(=O)NS(=O)(=O)c1ccc(C)cc1)C2=O	13%	2%	11%	2	-4%	/
O=C(O)COc1ccccc1/C=C1\SC(=S)N(/N=C/c2ccccc2O)C1=O	?	-5%	-5%	6	?	11%[2.33 µM]
CCn1c(C)cc(/C=C2/NC(=O)N(CC(=O)Nc3cccc(C)c3)C2=O)c1C	6%	-27%	-2%	0	?	45µM*
CCOc1ccc(Sc2cc(C(=O)NCCc3ccc(OC)c(OC)c3)c3ccccc3n2)cc1	/	-17%	-7%	/	-8%	0%[59 µM]
Cc1ccc(/C=C2\SC(=S)N(C(Cc3ccccc3)C(=O)O)C2=O)cc1 (stereo unspecified)	-9%	0%	-1%	1	?	?
